Experimental data from PubChem BioAssay AID1159580 (chemical genetic matrix, 2015).
Several values for one entry are separate records, joined by “and”; a condition that tells them apart may be missing. Equal entries are not always repeated. The whole screen tested about 5,500 compounds, of which about 2,000 (36%) were called active. About 18% were inconclusive and are not listed. Rule as the data show it: active = normalized growth mostly below about 0.91 (no sharp cut-off); inconclusive = no clear call, values can overlap the other calls; inactive = mostly above about 0.92. The list shows a part of the results.

Test: chemical genetic growth profiling, strain panel (AID 1159580);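 also: tested at 20 µM; growth read once vehicle control cultures reached saturation at 30 °C; 1 = growth at the plate median or of vehicle wells; lower values mean less growth of the strain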
Settings: S. cerevisiae deletion strains, growth OD

Measured: normalized growth

CCCCCCC(C)OC(=O)COc1ccc(Cl)cc1Cl (configuration not stated)
inactive: locus YAL013W, strain DEP1, hits give low values 0.981 | locus YAL021C, strain ccr4, hits give low values 0.991 | locus YAL026C, strain drs2, hits give low values 0.993 | locus YAL030W, strain snc1, hits give low values 0.99 | locus YBL061C, strain skt5, hits give low values 0.996 | locus YBR009C, strain hhf1, hits give low values 0.985 | locus YBR021W, strain FUR4, hits give low values 1 | locus YBR023C, strain chs3, hits give low values 0.99 | locus YBR171W, strain sec66, hits give low values 0.99 | locus YBR229C, strain ROT2, hits give low values 0.996 | locus YBR231C, strain swc5, hits give low values 0.984 | locus YBR279W, strain paf1, hits give low values 0.994 | locus YCL011C, strain gbp2, hits give low values 0.987 | locus YCL016C, strain dcc1, hits give low values 0.988 | locus YCL029C, strain bik1, hits give low values 1 | locus YCL061C, strain MRC1, hits give low values 0.993 | locus YCL069W, strain vba3, hits give low values 0.992 | locus YCR088W, strain abp1, hits give low values 0.996 | locus YDL005C, strain med2, hits give low values 0.996 | locus YDL035C, strain GPR1, hits give low values 0.955 | locus YDL040C, strain nat1, hits give low values 0.985 | locus YDL074C, strain BRE1, hits give low values 0.968 | locus YDL101C, strain DUN1, hits give low values 0.985 | locus YDL134C, strain PPH21, hits give low values 1 | locus YDL185W, strain tfp1, hits give low values 1.01 | locus YDL192W, strain arf1, hits give low values 1 | locus YDR001C, strain nth1, hits give low values 0.99 | locus YDR069C, strain doa4, hits give low values 0.97 | locus YDR101C, strain arx1, hits give low values 0.996 | locus YDR137W, strain rgp1, hits give low values 0.987 | locus YDR150W, strain NUM1, hits give low values 1.01 | locus YDR159W, strain sac3, hits give low values 0.992 | locus YDR162C, strain NBP2, hits give low values 0.939 | locus YDR195W, strain ref2 0.957 | locus YDR297W, strain sur2, hits give low values 0.988 | locus YDR318W, strain mcm21, hits give low values 1 | locus YDR334W, strain swr1, hits give low values 0.988 | locus YDR335W, strain msn5, hits give low values 0.994 | locus YDR388W, hits give low values 1 | locus YDR392W, strain spt3, hits give low values 0.997 | locus YDR502C, strain sam2, hits give low values 1 | locus YEL003W, strain gim4, hits give low values 0.988 | locus YEL037C, strain rad23, hits give low values 0.995 | locus YEL061C, strain CIN8 (second series), hits give low values 0.988 | locus YEL061C, strain CIN8, hits give low values 0.986 | locus YER015W, strain faa2, hits give low values 0.991 | locus YER016W, strain bim1, hits give low values 0.99 | locus YER110C, hits give low values 1 | locus YER111C, strain swi4, hits give low values 1 | locus YER155C, strain BEM2 (second series), hits give low values 0.989 | locus YER155C, strain BEM2, hits give low values 0.976 | locus YER167W, strain BCK2, hits give low values 0.986 | locus YFR010W, strain ubp6, hits give low values 0.992 | locus YGL078C, strain dbp3, hits give low values 0.996 | locus YGL086W, strain mad1, hits give low values 0.997 | locus YGL167C, strain pmr1, hits give low values 0.993 | locus YGL173C, strain kem1, hits give low values 0.989 | locus YGL227W, strain vid30, hits give low values 0.979 | locus YGL240W, strain doc1, hits give low values 1 | locus YGL248W, strain PDE1, hits give low values 0.991 | locus YGL253W, strain hxk2, hits give low values 0.987 | locus YGR078C, strain PAC10, hits give low values 0.988 | locus YGR135W, strain pre9, hits give low values 1.01 | locus YGR229C, strain SMI1, hits give low values 0.891 | locus YGR252W, strain gcn5, hits give low values 1 | locus YHR013C, strain ard1, hits give low values 0.988 | locus YHR027C, strain rpn1, hits give low values 0.996 | locus YHR030C, strain SLT2, hits give low values 0.974 and 1.03 | locus YHR079C, strain IRE1 (second series), hits give low values 0.997 | locus YHR079C, strain IRE1, hits give low values 1.02 | locus YHR094C, strain hxt1, hits give low values 0.998 | locus YHR129C, strain ARP1, hits give low values 0.977 | locus YHR142W, strain chs7, hits give low values 0.988 | locus YHR200W, strain rpn10, hits give low values 0.993 | locus YIL066C, strain RNR3, hits give low values 0.963 | locus YIL073C, strain SPO22, hits give low values 0.957 | locus YIL125W, strain kgd1, hits give low values 0.996 | locus YIR030C, strain dcg1, hits give low values 0.996 | locus YJL092W, strain hpr5, hits give low values 0.994 | locus YJL095W, strain BCK1 (second series), hits give low values 0.983 | locus YJL095W, strain BCK1, hits give low values 0.94 and 1.03 | locus YJL115W, strain asf1, hits give low values 0.989 | locus YJL129C, strain trk1, hits give low values 0.953 | locus YJL134W, strain LCB3, hits give low values 0.98 | locus YJL154C, strain vps35, hits give low values 0.994 | locus YJL164C, strain tpk1, hits give low values 0.969 | locus YJL166W, strain qcr8, hits give low values 0.989 | locus YJL168C, strain set2, hits give low values 1 | locus YJL187C, strain SWE1 (second series), hits give low values 0.998 | locus YJL187C, strain SWE1, hits give low values 0.992 | locus YJR043C, strain POL32, hits give low values 0.969 | locus YJR066W, strain TOR1, hits give low values 0.949
